This note sets out measurements from PubChem BioAssay AID1745849 (National Center for Advancing Translational Sciences (NCATS), 2022).

Screen size: about 2,100 compounds; about 320 (15%) were called active. Another 52% or so got no clear call; they are omitted. Calls come from the whole dose curve; as a rule, active = well fitted cell-killing curve with a large enough effect; inconclusive = small, poorly fitted or top-dose-only effect, or effect the other way; inactive = flat fitted curve, though single readings scatter. Some of the results follow. Entries that show only a call come without a potency.
Potency is the fitted concentration of half-maximal effect.

This test in a line: Viability Counterscreen for CMV-Luciferase Assay of Inhibitors of ATXN expression. Note: nearly all actives have a fitted effect of over 55% in size. The following applies: HEK-293 CMV-luciferase cells viability, protease fluorescence, 24 h. The gist of the method:
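Compounds are tested in a dilution series on HEK-293 cells carrying the CMV-driven luciferase. After a 24 hr incubation, a protease substrate (25 uM final, 30 min) gives the viability fluorescence, and SteadyGlo gives the reporter luminescence.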
For the compound `O=C(CNS(=O)(=O)c1ccc([N+](=O)[O-])cc1)N/N=C/c1ccc(O)cc1O`, the Potency result was “inactive”. `CN(Cc1ccccc1)C(=O)c1ccc(Nc2nc(C(N)Cc3ccccc3)cs2)nc1` (stereo not given): the Potency was 10 µM (active). The value for `CCC1=C(OC(=O)N(CC)CC)N2C(=O)OC(=NCCc3c[nH]c4ccccc34)[C@]2(Cc2ccccc2)[C@H]2C1=CC[C@H]1C(=O)N(c3ccccc3)C(=O)[C@H]12` was “inactive”; that for `N#Cc1nc(COc2ccc(-c3ccccc3)cc2)oc1NCc1cccnc1` was “inactive”. Consider `CCN1c2ccccc2NC2N=C(OC)C(c3ccccc3)C21` (stereo not given), for which the Potency is 12.6 µM (active).

For the compound `COc1ccc(N2CCN(c3ccnc4cc(Cl)ccc34)CC2)cc1`, the Potency result is “inactive”. For `O=[N+]([O-])c1ccc(O)c2ncccc12`, the Potency is 10 µM (active). On to `Cc1cc(C)nc(/N=C(\N)Nc2ccc(OCc3ccccc3)cc2)n1`, for which the Potency entry is “inactive”. For the compound `Cc1csc2c(N3CCN(C(=O)Nc4ccc(Cl)c(Cl)c4)CC3)ncnc12`, the Potency result was “inactive”. Regarding `COCC(=O)OC/C(O)=C(\C#N)c1nc2ccccc2[nH]1`, the Potency entry is “inactive”. As to `O=C(CSc1nnnn1-c1ccccc1)Nc1nsc(-c2ccccc2)n1`, the Potency entry is “inactive”. For `Cc1ccc2[nH]c(O)c(N=NC(=O)C3CC3c3ccccc3)c2c1Br` (stereo not given), the Potency result was “inactive”. With `CC(=O)c1ccc(C(=O)Nc2nnc(-c3ccc(Cl)cc3)o2)cc1`, the Potency entry is “inactive”. In the case of `CCOC(=O)c1cnc(-n2nc(C)cc2C)nc1NNc1cc(C)nc(-c2ccccc2)n1`, the Potency was 8.91 µM (active).

Consider `Cc1ccc(S(=O)(=O)c2c(N)n(CC3CCOC3)c3nc4ccccc4nc23)cc1` (stereo not given), for which the Potency result was “inactive”. Consider `CC(O)CNCCNCc1c(OCc2ccccc2)ccc2ccccc12` (stereo not given), for which the Potency result was “inactive”. Consider `CCC(CC)C(=O)c1c[nH]c(C(=O)NCc2ccccn2)c1`, for which the Potency result was “inactive”.

Take `O=C(CN1C(=O)c2ccccc2S1(=O)=O)c1ccc(Cl)cc1Cl`: the Potency result is “inactive”. Turning to `OCCN1CCN(C2CCC(c3ccc(F)cc3)c3ccc(F)cc32)CC1` (stereo not given), the Potency result is “inactive”. Take `Cc1ccc(S(=O)(=O)N2CCc3ccccc3CC2)cc1`: the Potency result is “inactive”.

As for `CCc1ccc(/C=C/C(=O)c2cc(Br)ccc(=O)c2O)cc1`, the Potency was 28.2 µM (active). Regarding `CC(C)N(C(=O)COC(=O)c1ccccc1C(=O)c1ccc(Cl)c([N+](=O)[O-])c1)C(C)C`, the Potency result is “inactive”. For the compound `COc1cccc(OC)c1C(=O)OCC(=O)NC(=O)NCc1ccccc1`, the Potency entry was “inactive”. The same measure for `CC(C)(C)c1ccc(OCCCC(=O)NNC(=O)c2ccccc2O)cc1`: 25.1 µM (active); for `COc1ccc(S(=O)(=O)N(C)C)cc1NC(=O)C1CCN(c2ncnc3sc(C)c(C)c23)CC1`: “inactive”; for `COc1ccc(OCc2cccc(C(=O)Nn3cc([N+](=O)[O-])cn3)c2)cc1`: “inactive”.

On to `Cc1ccc(S(=O)(=O)c2nc(NCc3ccc4c(c3)OCO4)sc2Cl)cc1`, for which the Potency result is “inactive”. Take `COc1ccc(Br)cc1C(=O)Nc1ccccc1N1CCN(C(=O)c2ccccc2)CC1`: the Potency result is “inactive”.

Take `O=c1nc(N/N=C/c2ccccn2)cn[nH]1`: the Potency was 7.94 µM (active). Turning to `CCN1CCN(c2ccc(Cl)cc2NC(=O)c2ccc(-n3nc(C)cc3C)cc2)CC1`, the Potency result was “inactive”.

Take `Cc1nc(SCc2ccc(C(=O)O)cc2)nc2c1CCCC2`: the Potency result is “inactive”. For `CCc1nnc(NC(=O)c2ccc(S(=O)(=O)N(C)c3ccccc3)cc2)o1`, the Potency result was “inactive”. The same measure for `O=C(Nc1ccc(Cc2ccncc2)cc1)c1ccc(S(=O)(=O)N2CCCC2)cc1`: “inactive”; for `O=C1c2cccc3cc([N+](=O)[O-])cc(c23)C(=O)N1CCN1CCCC1`: 1.58 µM (active). With `Nc1nc(NCCc2ccccc2)nc(NCc2ccccc2)c1[N+](=O)[O-]`, the Potency result was “inactive”. As to `Cc1nc2ncnn2c(N2CCN(c3cccc(C(F)(F)F)c3)CC2)c1C`, the Potency entry is “inactive”.

Regarding `COC(=O)c1c(C)oc2ccc(N(C(=O)c3ccncc3)S(=O)(=O)c3ccc(C)cc3C)cc12`, the Potency entry was “inactive”. Regarding `COc1ccccc1OCCN1CSC(=S)N(C)C1`, the Potency was 11.2 µM (active). `Cc1n(Cc2ccccc2)c2ccccc2[n+]1Cc1ccccc1`: the Potency entry was “inactive”.

For `Cc1cc(C)cc(NC(=O)CCC(=O)Nc2cc(C)on2)c1`, the Potency entry was “inactive”. `CCc1cc(-c2[nH]ncc2-c2ccc(OC)cc2)c(O)cc1O`: the Potency result is “inactive”.

On to `Cc1ccc(S(=O)(=O)Nc2cccc3cccnc23)cc1`, for which the Potency entry is “inactive”. For the compound `COCCCn1c(-c2ccc(S(=O)(=O)N3CCOCC3)cc2)csc1=Nc1ccccc1`, the Potency entry is “inactive”. The same measure for `CN(c1ccccc1)S(=O)(=O)c1ccc(C(=O)Nc2nnc(-c3ccc(F)cc3)o2)cc1`: 14.1 µM (active).

In the case of `CCN(CC)c1ccc(C(=O)N/N=C/c2ccccc2OC(F)F)cc1`, the Potency entry was “inactive”. As to `O=C(Nc1ccc(NC(=O)c2cccs2)cc1)c1ccc2c(c1)OCO2`, the Potency result is “inactive”. Regarding `Oc1[nH]c2ccc(Br)cc2c1N=NC(=S)N1CCOCC1`, the Potency was 1.12 µM (active). As for `Cc1ccc(C)c(OCCCC(=O)Nc2nccs2)c1`, the Potency result was “inactive”.

In the case of `COc1ccccc1CNc1nc(NCc2ccc(NC(C)=O)cc2)c2sccc2n1`, the Potency entry is “inactive”.

Turning to `C=CCc1cccc(/C=N/NC(=O)CCCNc2ccc(C)cc2)c1O`, the Potency was 20 µM (active).

As to `OC1(c2ccc(Cl)cc2)CCN(Cc2c[nH]c3ccccc23)CC1`, the Potency entry was “inactive”. The same measure for `O=c1c2c(nc3c(-c4cccc(Br)c4)c[nH]n13)CCCC2`: 10 µM (active); for `Cc1c(OCC(=O)NC2CC(C)(C)NC(C)(C)C2)ccc2c1oc(=O)c1ccccc12`: “inactive”; for `CCOC(=O)c1c(NC(=O)COC(=O)c2ccccc2NC)sc(C(=O)N(C)C)c1C`: “inactive”. For the compound `Cc1occc1C(=O)N/N=C/c1c(O)ccc2ccccc12`, the Potency result is “inactive”. Turning to `Cn1nccc1C(=O)N1CCCC(C(=O)c2cccc3ccccc23)C1` (stereo not given), the Potency result was “inactive”. Regarding `COc1ccccc1/C=C/C(=O)OCC(=O)Nc1ccc(Cl)cn1`, the Potency result was “inactive”. The same measure for `O=C(NNc1ccnc2cc(Cl)ccc12)C1CCCCC1`: “inactive”; for `Nc1ccn([C@@H]2O[C@H](CO)[C@@H](O)[C@@H]2O)c(=O)n1`: “inactive”. The value for `[O-][n+]1onc2c1CCc1c-2nn(-c2ccccc2Cl)[n+]1[O-]` was 25.1 µM (active); that for `COC(=O)C1=C(C)N(c2ccc(Cl)c(Cl)c2)C(=O)C1` was “inactive”. On to `Cc1nc2cc(NC(=O)CSc3nc4c(C)cccc4cc3C#N)ccc2s1`, for which the Potency result was “inactive”.

For `COc1ccc(C)cc1NC(=O)COC(=O)c1c(C)nn(-c2ccccc2)c1C`, the Potency result is “inactive”.

As to `O=[N+]([O-])c1ccc(/C=N/N=C/c2ccc([N+](=O)[O-])o2)o1`, the Potency was 4.47 µM (active). `OC[C@@H]1CN(Cc2ccc(-c3ccccc3)cc2)C[C@H](n2cnc3c(Nc4ccccc4)ncnc32)O1`: the Potency is 22.4 µM (active). Turning to `CN1C(=O)/C(=C\c2ccccc2F)Sc2ccc(C(=O)NC3CCN(Cc4ccccc4)CC3)cc21`, the Potency result is “inactive”. On to `N#C/C(=N\Nc1cccc([N+](=O)[O-])c1)C(=O)c1ccc(Br)cc1`, for which the Potency is 2.24 µM (active). `O=C(CN1C(=O)c2ccccc2S1(=O)=O)c1ccc(O)c(O)c1`: the Potency result is “inactive”. Regarding `CCn1c2ccccc2c2cc(NC(=O)COC(=O)c3cc(S(=O)(=O)N4CCCCC4)ccc3Cl)ccc21`, the Potency entry is “inactive”. `O=C(Nc1ccc(N2CCN(C(=O)c3ccccc3)CC2)c(Cl)c1)c1ccc(Br)o1`: the Potency result was “inactive”. `C/C(=N\NC(=O)COc1cccc(C)c1)c1ccc2ccccc2c1O`: the Potency result was “inactive”. Take `Cc1ccc(/C=C2\SC(=S)N(CCCC(=O)NC3CCCC3)C2=O)cc1`: the Potency result was “inactive”. The value for `COc1ccc(-c2csc(NC(=O)c3ccccc3NS(=O)(=O)c3ccc(F)c(F)c3)n2)cc1` was 2.24 µM (active). For the compound `CCc1c(C)nc2ncnn2c1N1CCC(C(=O)Nc2ccc(C)cc2)CC1`, the Potency result was “inactive”.

In the case of `O=C(CCCOc1ccc(Cl)cc1Cl)N/N=C/c1ccccc1O`, the Potency is 3.98 µM (active).

As for `CCn1c(C)cc(C(=O)COC(=O)c2ccccc2[N+](=O)[O-])c1C`, the Potency result was “inactive”. The same measure for `CC1CCCCN1S(=O)(=O)c1ccc(C(=O)Nc2nnc(-c3ccccc3Cl)o2)cc1` (stereo not given): “inactive”.

As to `CCc1noc(C)c1C(=O)N1CCSC1=Nc1cccc(Cl)c1C`, the Potency result was “inactive”.

On to `OC(CNCCc1ccccc1)COc1ccc(OCC(O)CNCCc2ccccc2)cc1` (stereo not given), for which the Potency is 28.2 µM (active). For the compound `COc1ccc(/C=C2\CN(Cc3ccccc3)C/C(=C\c3ccc(OC)c(O)c3)C2=O)cc1O`, the Potency was 10 µM (active). As to `CCN(CC)CCC(c1ccc2c(c1)OCO2)c1c(OC)cc(OC)c2c(-c3ccccc3)cc(=O)oc12` (stereo not given), the Potency was 17.8 µM (active). As for `Cc1ccc2c(CC(=O)NNC(=O)c3ccccc3O)coc2c1`, the Potency result was “inactive”. Regarding `Cc1ccc2nc(N(CCCN(C)C)C(=O)c3ccc(S(=O)(=O)N4CCCCCC4)cc3)sc2c1`, the Potency entry was “inactive”. Regarding `CCOCCn1ccc2c(OCC(=O)Nc3ccc(OC)c(OC)c3)cccc2c1=O`, the Potency result is “inactive”. Turning to `CCN1CCS/C1=C\C=C\C1=[N+](CC)CCS1`, the Potency is 15.8 µM (active).

On to `COc1cccc2c1C(=O)c1c(O)c3c(c(O)c1C2=O)C[C@](O)(C(C)=O)C[C@H]3O[C@@H]1C[C@@H](N)[C@@H](O)[C@@H](C)O1`, for which the Potency was 0.891 µM (active). Consider `CC1CC(C)CN(CCCNC(=O)c2cc3c(s2)-c2ccccc2OC3)C1` (stereo not given), for which the Potency result is “inactive”.

As for `Cc1cc(/C=N/n2c(COc3ccccc3)nc3ccccc3c2=O)c(O)c([N+](=O)[O-])c1`, the Potency was 12.6 µM (active).

For the compound `N#C/C(=C/c1ccc(Sc2nc3ccccc3[nH]2)o1)c1cccc(F)c1`, the Potency entry is “inactive”.

With `O=C(/C=C/c1ccccc1)NC(=S)NNC(=O)c1cnccn1`, the Potency is 10 µM (active). As for `CC1=C(CC[C@@H](C)CO)OC2CC3C4CCC5CC(O)CCC5(C)C4CC(=O)C3(C)C12` (stereo not given in full), the Potency entry is “inactive”. For `Cc1cccc(CN2C(=O)/C(=C\c3ccc(C(=O)NCCN4CCOCC4)cc3)Sc3ccccc32)c1`, the Potency entry was “inactive”. Regarding `CCOc1ccc(/C=N/NC(=O)C(O)c2ccccc2)c(O)c1` (stereo not given), the Potency entry was “inactive”. With `COc1ccc(C(=O)NNC(=S)NC(=O)C(C)(C)C)cc1`, the Potency was 25.1 µM (active).

Take `COCc1ccc(CN2CCC(C(=O)Nc3cccc(-c4cccc(Cl)c4)c3)CC2)o1`: the Potency was 17.8 µM (active).
